Reference: PubChem BioAssay AID1159580 (chemical genetic matrix, 2015)
In all, about 5,500 compounds went through this assay and about 2,000 (36%) were called active. Another 18% or so got no clear call; they are omitted. Cut-off read from the data, not from the text of the source: active = normalized growth mostly below about 0.91 (no sharp cut-off); inconclusive = no clear call, values can overlap the other calls; inactive = mostly above about 0.92. Some of the results follow.

Assay: chemical genetic growth profiling, strain panel (AID 1159580);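 note: tested at 20 µM; growth read once vehicle control cultures reached saturation at 30 °C; 1 = growth at the plate median or of vehicle wells; lower values mean less growth of the strain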
Conditions: growth OD

Measured: normalized growth

Clc1ccc(COC(Cn2ccnc2)c2ccc(Cl)cc2Cl)c(Cl)c1 (configuration not stated)
active: S. cerevisiae deletion strains, locus YJR075W, strain HOC1, stronger effect = lower value 0.0654 | S. cerevisiae deletion strains, locus YKL009W, strain mrt4, stronger effect = lower value 0.0991 | S. cerevisiae deletion strains, locus YKL068W, stronger effect = lower value 0.0685 | S. cerevisiae deletion strains, locus YKL085W, strain MDH1 (second series), stronger effect = lower value 0.0665 | S. cerevisiae deletion strains, locus YKL085W, strain MDH1, stronger effect = lower value 0.0665 | S. cerevisiae deletion strains, locus YKL160W, strain elf1, stronger effect = lower value 0.0826 | S. cerevisiae deletion strains, locus YKL190W, strain CNB1, stronger effect = lower value 0.046 | S. cerevisiae deletion strains, locus YKR001C, strain vps1, stronger effect = lower value 0.0634 | S. cerevisiae deletion strains, locus YKR026C, strain gcn3, stronger effect = lower value 0.0698 | S. cerevisiae deletion strains, locus YKR091W, strain srl3, stronger effect = lower value 0.0616 | S. cerevisiae deletion strains, locus YLL001W, strain dnm1, stronger effect = lower value 0.0638 | S. cerevisiae deletion strains, locus YLL026W, stronger effect = lower value 0.0593 | S. cerevisiae deletion strains, locus YLL041C, strain sdh2, stronger effect = lower value 0.0595 | S. cerevisiae deletion strains, locus YLR027C, strain aat2, stronger effect = lower value 0.0575 | S. cerevisiae deletion strains, locus YLR039C, strain RIC1, stronger effect = lower value 0.0754 | S. cerevisiae deletion strains, locus YLR058C, strain SHM2, stronger effect = lower value 0.0389 | S. cerevisiae deletion strains, locus YLR102C, strain apc9, stronger effect = lower value 0.0667 | S. cerevisiae deletion strains, locus YLR113W, strain HOG1, stronger effect = lower value 0.128 | S. cerevisiae deletion strains, locus YLR221C, strain rsa3, stronger effect = lower value 0.0643 | S. cerevisiae deletion strains, locus YLR258W, strain gsy2, stronger effect = lower value 0.0636 | S. cerevisiae deletion strains, locus YLR262C, strain YPT6 (second series), stronger effect = lower value 0.0835 | S. cerevisiae deletion strains, locus YLR262C, strain YPT6, stronger effect = lower value 0.0925 | S. cerevisiae deletion strains, locus YLR268W, strain sec22, stronger effect = lower value 0.0664 | S. cerevisiae deletion strains, locus YLR320W, strain mms22, stronger effect = lower value 0.087 | S. cerevisiae deletion strains, locus YLR330W, strain CHS5, stronger effect = lower value 0.0522 | S. cerevisiae deletion strains, locus YLR342W, strain FKS1 (second series), stronger effect = lower value 0.0607 | S. cerevisiae deletion strains, locus YLR342W, strain FKS1, stronger effect = lower value 0.0655 | S. cerevisiae deletion strains, locus YLR357W, strain rsc2, stronger effect = lower value 0.124 | S. cerevisiae deletion strains, locus YLR370C, strain arc18, stronger effect = lower value 0.064 | S. cerevisiae deletion strains, locus YLR371W, strain rom2, stronger effect = lower value 0.0643 | S. cerevisiae deletion strains, locus YLR384C, strain iki3, stronger effect = lower value 0.0632 | S. cerevisiae deletion strains, locus YLR418C, strain cdc73, stronger effect = lower value 0.104 | S. cerevisiae deletion strains, locus YML016C, strain PPZ1, stronger effect = lower value 0.0516 | S. cerevisiae deletion strains, locus YML032C, strain rad52, stronger effect = lower value 0.0665 | S. cerevisiae deletion strains, locus YML120C, strain ndi1, stronger effect = lower value 0.0587 | S. cerevisiae deletion strains, locus YML124C, strain tub3, stronger effect = lower value 0.058 | S. cerevisiae deletion strains, locus YMR058W, strain fet3, stronger effect = lower value 0.0613 | S. cerevisiae deletion strains, locus YMR078C, strain ctf18, stronger effect = lower value 0.0692 | S. cerevisiae deletion strains, locus YMR125W, strain sto1, stronger effect = lower value 0.0759 | S. cerevisiae deletion strains, locus YMR129W, stronger effect = lower value 0.0593 | S. cerevisiae deletion strains, locus YMR205C, strain PFK2, stronger effect = lower value 0.0878 | S. cerevisiae deletion strains, locus YMR223W, strain ubp8, stronger effect = lower value 0.0663 | S. cerevisiae deletion strains, locus YMR231W, strain pep5, stronger effect = lower value 0.171 | S. cerevisiae deletion strains, locus YMR263W, strain SAP30, stronger effect = lower value 0.062 | S. cerevisiae deletion strains, locus YMR307W, strain GAS1, stronger effect = lower value 0.107 | S. cerevisiae deletion strains, locus YNL067W, strain RPL9B, stronger effect = lower value 0.0502 | S. cerevisiae deletion strains, locus YNL071W, strain lat1, stronger effect = lower value 0.0615 | S. cerevisiae deletion strains, locus YNL128W, strain TEP1, stronger effect = lower value 0.0612 | S. cerevisiae deletion strains, locus YNL153C, strain GIM3, stronger effect = lower value 0.0486 | S. cerevisiae deletion strains, locus YNL183C, strain NPR1, stronger effect = lower value 0.00703 | S. cerevisiae deletion strains, locus YNL209W, strain ssb2, stronger effect = lower value 0.0642 | S. cerevisiae deletion strains, locus YNL233W, strain BNI4, stronger effect = lower value 0.0542 | S. cerevisiae deletion strains, locus YNL248C, strain rpa49, stronger effect = lower value 0.0801 | S. cerevisiae deletion strains, locus YNL250W, strain rad50, stronger effect = lower value 0.0712 | S. cerevisiae deletion strains, locus YNL271C, strain bni1, stronger effect = lower value 0.0673 | S. cerevisiae deletion strains, locus YNL298W, strain CLA4, stronger effect = lower value 0.0653 | S. cerevisiae deletion strains, locus YNL307C, strain MCK1, stronger effect = lower value 0.0672 | S. cerevisiae deletion strains, locus YNL322C, strain KRE1 (second series), stronger effect = lower value 0.0752 | S. cerevisiae deletion strains, locus YNL322C, strain KRE1, stronger effect = lower value 0.0472 | S. cerevisiae deletion strains, locus YNR049C, strain mso1, stronger effect = lower value 0.0611 | S. cerevisiae deletion strains, locus YNR052C, strain pop2, stronger effect = lower value 0.0593 | S. cerevisiae deletion strains, locus YOL006C, strain TOP1, stronger effect = lower value 0.0836 | S. cerevisiae deletion strains, locus YOL012C, strain htz1 0.185 | S. cerevisiae deletion strains, locus YOL147C, strain pex11, stronger effect = lower value 0.059 | S. cerevisiae deletion strains, locus YOR001W, strain rrp6, stronger effect = lower value 0.0687 | S. cerevisiae deletion strains, locus YOR061W, strain CKA2, stronger effect = lower value 0.0316 | S. cerevisiae deletion strains, locus YOR069W, strain VPS5, stronger effect = lower value 0.052 | S. cerevisiae deletion strains, locus YOR070C, strain gyp1, stronger effect = lower value 0.061 | S. cerevisiae deletion strains, locus YOR080W, strain dia2, stronger effect = lower value 0.0651 | S. cerevisiae deletion strains, locus YOR083W, strain WHI5, stronger effect = lower value 0.0643 | S. cerevisiae deletion strains, locus YOR106W, strain vam3, stronger effect = lower value 0.0643 | S. cerevisiae deletion strains, locus YOR136W, strain idh2, stronger effect = lower value 0.0723 | S. cerevisiae deletion strains, locus YOR144C, strain elg1, stronger effect = lower value 0.0556 | S. cerevisiae deletion strains, locus YOR184W, strain ser1, stronger effect = lower value 0.0771 | S. cerevisiae deletion strains, locus YOR231W, strain MKK1, stronger effect = lower value 0.112 | S. cerevisiae deletion strains, locus YOR265W, strain rbl2, stronger effect = lower value 0.0604 | S. cerevisiae deletion strains, locus YOR270C, strain vph1, stronger effect = lower value 0.0973 | S. cerevisiae deletion strains, locus YOR290C, strain snf2, stronger effect = lower value 0.0739 | S. cerevisiae deletion strains, locus YOR316C, strain cot1, stronger effect = lower value 0.0648 | S. cerevisiae deletion strains, locus YPL051W, strain arl3, stronger effect = lower value 0.0665 | S. cerevisiae deletion strains, locus YPL055C, strain LGE1, stronger effect = lower value 0.0731 | S. cerevisiae deletion strains, locus YPL078C, strain atp4, stronger effect = lower value 0.0694 | S. cerevisiae deletion strains, locus YPL106C, strain sse1, stronger effect = lower value 0.128 | S. cerevisiae deletion strains, locus YPL240C, strain hsp82, stronger effect = lower value 0.0639 | S. cerevisiae deletion strains, locus YPL241C, strain CIN2, stronger effect = lower value 0.0503 | S. cerevisiae deletion strains, locus YPL256C, strain CLN2, stronger effect = lower value 0.129 | S. cerevisiae deletion strains, locus YPR119W, strain clb2, stronger effect = lower value 0.0606 | S. cerevisiae deletion strains, locus YPR141C, strain kar3, stronger effect = lower value 0.0743 | S. cerevisiae deletion strains, locus YPR163C, strain tif3, stronger effect = lower value 0.079 | S. cerevisiae deletion strains, locus YPR167C, strain met16, stronger effect = lower value 0.0606 | S. cerevisiae deletion strains, strain wtn01, stronger effect = lower value 0.0603 | S. cerevisiae strains, strain wild type, stronger effect = lower value 0.0493
